# According to PubChem BioAssay (EPA / NIEHS):
# Records with an inconclusive call do not appear. The source made the active and inactive calls. Rule for the calls, unless noted: active = hit-call score of the fitted dose curve at least 0.9, where 1 is the maximum; inactive = score below 0.9.
# Assays:
# [1] = read-out: Interleukin-8 (IL8), CXCL8 (gene 3576); assay: BSK_SAg_IL8: BioMAP Diversity Plus: SAg Assay for Interleukin-8 (IL8) Biomarker Activity (AID 2283094); settings: primary human HUVEC with PBMC; actives raise or lower the signal
# Summary of the method: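 Human umbilical vein endothelial cells co-cultured with PBMC, stimulated with superantigen; IL-8 measured by ELISA 24 h after chemical dosing. Bidirectional fitting versus DMSO; SRB staining in parallel cultures tracks cytotoxicity.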
# [2] = BSK_SAg_Proliferation: Cell Proliferation Assessment in the BioMAP Diversity Plus: SAg Assay (AID 2283095); settings: primary human HUVEC with PBMC
# Summary of the method: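 Human umbilical vein endothelial cells co-cultured with PBMC; sulforhodamine B total-protein staining (0.1% SRB after 10% TCA fixation, absorbance 560 nm) at 96 h in sub-confluent culture. Fitted bidirectionally against DMSO.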
# [3] = BSK_SAg_SRB: Viability Assessment in the BioMAP Diversity Plus: SAg Assay (AID 2283096); settings: primary human HUVEC with PBMC;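 note: cells read one day after compound addition; hits may be either gain or loss of signal compared with DMSO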
# Summary of the method: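 Endothelial/PBMC primary human co-culture; compound 24 h; fix 10% TCA, stain 0.1% SRB, A560; protein content as cytotoxicity proxy; bidirectional curve fit, DMSO = baseline.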
# [4] = biological target: human CYP2D6, CYP2D6 (gene 1565) (UniProt P10635); assay: NVS_ADME_hCYP2D6: NovaScreen (NVS) CYP450-related Enzyme Activity (ADME) Assay for human CYP2D6 (AID 2283107; active = hit-call score of the fitted dose curve at least 0.9, where 1 is the maximum)
# Sequence of human CYP2D6, CYP2D6 (gene 1565) (P10635 whole entry, looked up): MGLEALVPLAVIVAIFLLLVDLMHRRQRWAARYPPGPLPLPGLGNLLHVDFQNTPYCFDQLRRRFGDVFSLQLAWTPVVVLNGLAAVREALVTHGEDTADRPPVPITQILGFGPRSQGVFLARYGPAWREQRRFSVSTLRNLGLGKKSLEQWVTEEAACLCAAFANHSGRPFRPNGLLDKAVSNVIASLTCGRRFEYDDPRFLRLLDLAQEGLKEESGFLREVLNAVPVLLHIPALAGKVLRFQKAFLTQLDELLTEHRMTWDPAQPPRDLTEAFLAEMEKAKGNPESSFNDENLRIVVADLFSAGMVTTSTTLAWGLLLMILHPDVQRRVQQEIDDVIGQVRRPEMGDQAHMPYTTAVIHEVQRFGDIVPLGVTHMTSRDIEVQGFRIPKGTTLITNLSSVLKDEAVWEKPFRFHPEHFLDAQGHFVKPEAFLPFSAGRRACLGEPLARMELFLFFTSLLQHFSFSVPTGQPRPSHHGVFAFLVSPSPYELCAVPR
# Summary of the method: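 Cell-free assay using recombinant enzyme expressed in insect cells, with fluorescence-intensity readout of enzyme activity 1 hour after chemical dosing. Loss of signal versus acetonitrile negative control indicates inhibition. Primary screen ran in duplicate at 10 uM; actives were retested in concentration series.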
# [5] = biological target: human CYP1A2, CYP1A2 (gene 1544) (UniProt P05177); assay: NVS_ADME_hCYP1A2: NovaScreen (NVS) CYP450-related Enzyme Activity (ADME) Assay for human CYP1A2 (AID 2283102; active = hit-call score of the fitted dose curve at least 0.9, where 1 is the maximum)
# Sequence of human CYP1A2, CYP1A2 (gene 1544) (P05177 whole entry, looked up): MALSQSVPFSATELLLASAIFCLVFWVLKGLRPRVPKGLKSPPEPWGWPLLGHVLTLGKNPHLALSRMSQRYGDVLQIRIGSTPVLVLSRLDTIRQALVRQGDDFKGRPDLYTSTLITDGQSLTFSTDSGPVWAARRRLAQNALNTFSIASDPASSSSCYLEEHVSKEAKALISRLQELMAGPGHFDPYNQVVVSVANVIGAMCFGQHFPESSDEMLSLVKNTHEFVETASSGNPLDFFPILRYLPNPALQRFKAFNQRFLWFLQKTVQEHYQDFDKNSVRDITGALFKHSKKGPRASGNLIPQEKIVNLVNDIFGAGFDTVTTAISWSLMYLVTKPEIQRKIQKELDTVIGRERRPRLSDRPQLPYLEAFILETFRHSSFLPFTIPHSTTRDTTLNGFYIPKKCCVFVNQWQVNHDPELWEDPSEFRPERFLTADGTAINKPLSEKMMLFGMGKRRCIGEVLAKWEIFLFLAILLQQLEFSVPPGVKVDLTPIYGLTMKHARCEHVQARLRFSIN
# Summary of the method: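 Cell-free recombinant human CYP1A2 expressed in insect cells, with fluorogenic substrate; fluorescence intensity read 0.5 h after dosing. Loss of signal relative to acetonitrile baseline scored. Primary screen in duplicate at 10 uM; actives retested in concentration series.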
# [6] = biological target: human CYP1A1, CYP1A1 (gene 1543) (UniProt P04798); assay: NVS_ADME_hCYP1A1: NovaScreen (NVS) CYP450-related Enzyme Activity (ADME) Assay for human CYP1A1 (AID 2283100; active = hit-call score of the fitted dose curve at least 0.9, where 1 is the maximum)
# Sequence of human CYP1A1, CYP1A1 (gene 1543) (P04798 whole entry, looked up): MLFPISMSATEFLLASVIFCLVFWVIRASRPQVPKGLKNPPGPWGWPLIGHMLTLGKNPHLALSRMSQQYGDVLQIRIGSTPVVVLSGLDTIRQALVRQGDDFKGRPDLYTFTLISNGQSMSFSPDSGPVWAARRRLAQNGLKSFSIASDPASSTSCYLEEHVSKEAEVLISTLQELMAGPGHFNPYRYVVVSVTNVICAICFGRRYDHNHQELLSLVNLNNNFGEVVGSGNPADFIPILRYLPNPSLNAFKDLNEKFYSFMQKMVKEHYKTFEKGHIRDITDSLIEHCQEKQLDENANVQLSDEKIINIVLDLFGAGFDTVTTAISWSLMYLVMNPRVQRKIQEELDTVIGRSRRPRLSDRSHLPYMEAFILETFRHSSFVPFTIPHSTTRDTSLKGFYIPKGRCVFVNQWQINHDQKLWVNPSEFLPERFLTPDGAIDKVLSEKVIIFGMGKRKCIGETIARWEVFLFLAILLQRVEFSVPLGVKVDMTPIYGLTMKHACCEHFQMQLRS
# Summary of the method: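 Cell-free fluorescence assay of recombinant human CYP1A1 activity with a specific substrate, read 1 h after dosing. Compounds were screened in duplicate at 10 uM, then hits tested in concentration-response up to 20 uM; acetonitrile served as baseline.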
# [7] = biological target: human CYP19A1, CYP19A1 (gene 1588) (UniProt P11511); assay: NVS_ADME_hCYP19A1: NovaScreen (NVS) CYP450-related Enzyme Activity (ADME) Assay for human CYP19A1 (AID 2283098; active = hit-call score of the fitted dose curve at least 0.9, where 1 is the maximum)
# Sequence of human CYP19A1, CYP19A1 (gene 1588) (P11511 whole entry, looked up): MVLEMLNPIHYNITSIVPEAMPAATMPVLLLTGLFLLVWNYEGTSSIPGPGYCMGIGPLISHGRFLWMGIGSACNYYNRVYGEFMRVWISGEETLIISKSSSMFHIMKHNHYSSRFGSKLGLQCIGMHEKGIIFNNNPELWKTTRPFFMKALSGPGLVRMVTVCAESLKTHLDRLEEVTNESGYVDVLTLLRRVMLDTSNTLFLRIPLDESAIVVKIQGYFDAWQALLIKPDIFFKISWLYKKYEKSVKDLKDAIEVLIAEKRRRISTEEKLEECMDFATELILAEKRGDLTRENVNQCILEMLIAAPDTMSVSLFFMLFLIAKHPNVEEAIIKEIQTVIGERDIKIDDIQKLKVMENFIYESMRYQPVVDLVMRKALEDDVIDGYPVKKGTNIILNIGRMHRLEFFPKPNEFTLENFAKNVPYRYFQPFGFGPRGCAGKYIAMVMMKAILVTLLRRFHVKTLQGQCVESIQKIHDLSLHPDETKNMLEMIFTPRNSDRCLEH
# Summary of the method: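 Cell-free enzyme assay with recombinant protein and a specific fluorogenic substrate, read by fluorescence intensity 0.5 h after dosing. Primary screen ran in duplicate at 10 uM; actives were retested in concentration series. Loss of signal versus acetonitrile baseline.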
# [8] = biological target: human CYP2B6, CYP2B6 (gene 1555) (UniProt P20813); assay: NVS_ADME_hCYP2B6: NovaScreen (NVS) CYP450-related Enzyme Activity (ADME) Assay for human CYP2B6 (AID 2283101; active = hit-call score of the fitted dose curve at least 0.9, where 1 is the maximum)
# Sequence of human CYP2B6, CYP2B6 (gene 1555) (P20813 whole entry, looked up): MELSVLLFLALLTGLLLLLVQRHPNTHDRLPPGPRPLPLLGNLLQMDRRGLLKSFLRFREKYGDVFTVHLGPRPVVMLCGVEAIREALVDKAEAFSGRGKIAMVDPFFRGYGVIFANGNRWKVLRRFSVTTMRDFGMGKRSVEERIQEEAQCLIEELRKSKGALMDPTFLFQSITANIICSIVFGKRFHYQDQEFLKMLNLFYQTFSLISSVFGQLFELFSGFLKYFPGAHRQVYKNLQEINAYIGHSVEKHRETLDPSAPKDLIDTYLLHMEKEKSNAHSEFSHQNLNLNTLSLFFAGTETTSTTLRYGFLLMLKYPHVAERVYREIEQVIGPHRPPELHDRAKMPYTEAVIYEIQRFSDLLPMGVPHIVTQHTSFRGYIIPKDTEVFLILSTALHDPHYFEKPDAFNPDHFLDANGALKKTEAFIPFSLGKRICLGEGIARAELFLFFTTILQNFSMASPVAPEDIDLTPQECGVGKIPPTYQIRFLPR
# Summary of the method: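 Recombinant protein, specific fluorescent substrate, read at 1 h post-dosing. Primary: single 10 uM, duplicate; follow-up: concentration series. Activity = signal loss vs acetonitrile baseline, with positive and negative controls on every plate.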
# [9] = biological target: human CYP2A6, CYP2A6 (gene 1548) (UniProt P11509); assay: NVS_ADME_hCYP2A6: NovaScreen (NVS) CYP450-related Enzyme Activity (ADME) Assay for human CYP2A6 (AID 2283099; active = hit-call score of the fitted dose curve at least 0.9, where 1 is the maximum)
# Sequence of human CYP2A6, CYP2A6 (gene 1548) (P11509 whole entry, looked up): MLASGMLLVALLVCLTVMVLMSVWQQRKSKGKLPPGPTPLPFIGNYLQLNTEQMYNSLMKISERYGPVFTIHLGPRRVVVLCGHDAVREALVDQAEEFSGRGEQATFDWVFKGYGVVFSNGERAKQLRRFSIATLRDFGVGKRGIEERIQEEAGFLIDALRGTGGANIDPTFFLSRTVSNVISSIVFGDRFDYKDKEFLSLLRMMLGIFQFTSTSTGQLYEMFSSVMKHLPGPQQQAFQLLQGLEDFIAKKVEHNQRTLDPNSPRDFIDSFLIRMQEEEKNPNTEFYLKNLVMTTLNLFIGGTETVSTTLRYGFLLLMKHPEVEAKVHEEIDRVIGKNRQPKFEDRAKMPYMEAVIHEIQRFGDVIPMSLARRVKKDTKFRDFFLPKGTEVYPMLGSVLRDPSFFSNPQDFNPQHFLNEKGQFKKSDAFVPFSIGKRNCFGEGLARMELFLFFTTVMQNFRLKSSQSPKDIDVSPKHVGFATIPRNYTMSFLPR
# Summary of the method: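 Cell-free fluorescence readout of recombinant human CYP2A6 expressed in insect cells, read 0.5 h after dosing; loss of signal versus acetonitrile negative control. Primary screen in duplicate at 10 uM; actives re-run in concentration-response up to 20 uM.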
smiles,measurement,setting,value
CCCCCCCCCC[N+](C)(C)[O-],outcome,[1],inactive
same,outcome,[2],inactive
same,outcome,[3],inactive
same,AC50,[4],2.69 µM (active)
Cc1ccc(-c2cc(C(F)(F)F)nn2-c2ccc(S(N)(=O)=O)cc2)cc1,AC50,[1],23.9 µM (active)
same,AC50,[2],23 µM (active)
same,AC50,[3],27.8 µM (active)
Cc1cc(Cc2ccc(N)c(C)c2)ccc1N,outcome,[1],inactive
same,outcome,[2],inactive
same,outcome,[3],inactive
same,outcome,[5],inactive
COc1ccc(C(=O)Nc2nc3ccccc3c(NCc3ccccc3)c2C#N)cc1,outcome,[1],inactive
same,AC50,[2],6.22 µM (active)
same,outcome,[3],inactive
same,outcome,[5],inactive
NCCOCCOCCN,outcome,[1],inactive
same,outcome,[2],inactive
same,outcome,[3],inactive
CN(C)CCCN1c2ccccc2Sc2ccc(Cl)cc21,AC50,[3],28.3 µM (active)
same,outcome,[6],inactive
CCCC[C@H]1CN(CC2CCOCC2)C(=O)OC12CCN(C1(C)CCN(C(=O)c3c(C)ncnc3C)CC1)CC2,outcome,[1],inactive
same,outcome,[2],inactive
same,outcome,[3],inactive
CCCC(=O)O,outcome,[1],inactive
same,AC50,[2],33.7 µM (active)
same,outcome,[3],inactive
CCCCCCCC(=O)OC,outcome,[1],inactive
same,outcome,[2],inactive
same,outcome,[3],inactive
CC(C)NCC(O)c1ccc(O)c(O)c1 (configuration not stated),outcome,[1],inactive
same,AC50,[2],24.5 µM (active)
same,outcome,[3],inactive
CC(N)=O,outcome,[1],inactive
same,outcome,[2],inactive
same,outcome,[3],inactive
same,outcome,[7],inactive
COC(=O)CCCC(=O)OC,outcome,[1],inactive
same,outcome,[2],inactive
same,outcome,[3],inactive
CCCCc1nc2cccnc2n1Cc1ccc(-c2ccccc2-c2nnn[nH]2)cc1,outcome,[1],inactive
same,outcome,[2],inactive
same,outcome,[3],inactive
CC(C)c1cccc(C(C)C)c1NC(=O)NS(=O)(=O)c1cc(C(C)(C)O)co1,outcome,[1],inactive
same,outcome,[2],inactive
same,outcome,[3],inactive
CC(=O)OCC(COC(C)=O)OC(C)=O,outcome,[1],inactive
same,outcome,[2],inactive
same,outcome,[3],inactive
same,outcome,[6],inactive
CCN(CC)CCOc1ccc(C(=C(Cl)c2ccccc2)c2ccccc2)cc1,AC50,[1],7.87 µM (active)
same,AC50,[2],3.54 µM (active)
same,AC50,[3],11.1 µM (active)
same,AC50,[8],11.3 µM (active)
same,AC50,[4],2.38 µM (active)
Cc1ccc(C(C)(C)C)c(O)c1,outcome,[1],inactive
same,outcome,[2],inactive
same,outcome,[3],inactive
O=C(O)c1[nH]n(-c2ccc(S(=O)(=O)O)cc2)c(=O)c1N=Nc1ccc(S(=O)(=O)O)cc1,outcome,[1],inactive
same,outcome,[2],inactive
same,outcome,[3],inactive
CC(=O)OC1CC(C)OC(C)O1 (configuration not stated),outcome,[1],inactive
same,AC50,[2],13.5 µM (active)
same,outcome,[3],inactive
same,outcome,[6],inactive
same,outcome,[4],inactive
CN(C)C(=O)NC1(c2ccccc2)CCN(CC[C@@]2(c3ccc(F)c(F)c3)CN(C(=O)c3ccccc3)CCO2)CC1,outcome,[1],inactive
same,AC50,[2],26.1 µM (active)
same,outcome,[3],inactive
Nc1nc(Cl)nc2c1ncn2[C@H]1C[C@H](O)[C@@H](CO)O1,outcome,[1],inactive
same,AC50,[2],0.147 µM (active)
same,AC50,[3],0.554 µM (active)
same,outcome,[7],inactive
Cn1cnc2c1c(=O)[nH]c(=O)n2C,outcome,[1],inactive
same,outcome,[2],inactive
same,outcome,[3],inactive
OCC(O)CO,outcome,[1],inactive
same,outcome,[2],inactive
same,outcome,[3],inactive
S=c1[nH]c2ccccc2s1,outcome,[1],inactive
same,outcome,[2],inactive
same,outcome,[3],inactive
same,AC50,[9],4.85 µM (active)
same,AC50,[8],1.28 µM (active)
same,outcome,[5],inactive
same,AC50,[4],6.77 µM (active)
Cc1c(C)c2c(c(C)c1O)CCC(C)(COc1ccc(CC3SC(=O)NC3=O)cc1)O2 (configuration not stated),AC50,[1],32.8 µM (active)
same,AC50,[2],14.1 µM (active)
same,AC50,[3],23.7 µM (active)
N[C@@H](Cc1c[nH]c2ccccc12)C(=O)O,outcome,[1],inactive
same,outcome,[2],inactive
same,outcome,[3],inactive
NC1CCCCC1,outcome,[1],inactive
same,outcome,[2],inactive
same,outcome,[3],inactive
same,outcome,[9],inactive
same,outcome,[8],inactive
CN(C)CCCN(C)CCCN(C)C,outcome,[1],inactive
same,outcome,[2],inactive
same,outcome,[3],inactive
NC=O,outcome,[1],inactive
same,outcome,[2],inactive
same,outcome,[3],inactive
